LmPK inh: blocks Leishmania mexicana pyruvate kinase activity; purified LmPK, Kinase-Glo ATP luminescence, 1 h; AID 1721; Q27686; actives 0.37% (n = 290,000); Potency, µM (series often up to 57.5 µM), hits mostly inhibitors
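Kinase-Glo luminescence read after 1 h RT reaction of 0.1 nM LmPK with 0.5 mM PEP and 0.1 mM ADP. Activity scaled between uninhibited and enzyme-free controls.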
Cycloheximide cs: counter-screen hit for Shiga toxin inhibitors, cycloheximide; max response, %; actives 12% (n = 300,000); AID 2314; cell reporter, cycloheximide protein synthesis inhibition counterscreen; in the data active = max response mostly above about 13%, no sharp cut-off; inactive = mostly below about 14%; note: read at 38.3 µM for the half of the compounds with a filed dose
Sm TGR inh: S. mansoni TGR enzyme inhibition; Potency, µM (highest dose often 114 µM), hits mostly inhibitors; purified TGR, DTNB reduction, TNB absorbance 405 nm; actives 3% (n = 360,000); note: nearly all actives have a fitted effect of over 60% in size
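TGR 20 nM + NADPH 100 uM (dispensed conc.), cpd preinc 15 min RT; start with NADPH (500 uM addition) then DTNB (15 mM addition). Kinetic TNB absorbance, 405 nm filter. Four-parameter Hill fit across titration.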
TbPYK inhibitor: T. brucei pyruvate kinase inhibition; Q57TT1; TbPYK enzyme, Kinase-Glo Plus ATP luminescence, 45 min; Potency, µM (doses to about 76.8 µM), usual class: inhibitors; actives 0.12% (n = 410,000); AID 624173; note: nearly all actives have a fitted effect of over 50% in size
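Luminescence from Kinase-Glo Plus, added after a 45-minute room-temperature reaction, served as the end-point read-out. The enzyme and substrate were preincubated with compound before ADP (130 uM final) initiated turnover. Concentration-effect curves came from normalized qHTS data.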
FBPA Giardia inh: inhibitors of Giardia lamblia fructose-1,6-bisphosphate aldolase. A8B2U2. purified Giardia FBPA. Potency, µM (titrated, usually from 59.6 µM), usual class: inhibitors. actives 0.71% (n = 290,000); note: nearly all actives have a fitted effect of over 55% in size
Target sequence (A8B2U2 whole entry, looked up): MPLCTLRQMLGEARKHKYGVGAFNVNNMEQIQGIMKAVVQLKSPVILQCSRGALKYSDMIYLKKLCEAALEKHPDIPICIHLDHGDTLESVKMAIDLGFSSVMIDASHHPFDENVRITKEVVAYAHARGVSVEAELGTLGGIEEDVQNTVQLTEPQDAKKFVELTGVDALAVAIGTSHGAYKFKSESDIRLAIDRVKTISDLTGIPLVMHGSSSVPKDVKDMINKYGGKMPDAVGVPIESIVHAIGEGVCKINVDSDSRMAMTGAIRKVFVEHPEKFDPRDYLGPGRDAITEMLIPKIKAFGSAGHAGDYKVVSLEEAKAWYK
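Giardia FBPA (40 nM reagent) was preincubated 10 min at RT with compound (up to 57.5 uM final), then substrate plus GAPDH/TPI/NAD/arsenate coupling system with diaphorase/resazurin was added; resorufin fluorescence (525/598 nm) was read after 20 min.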
Shiga inhibitor: inhibitors of Shiga toxin in Vero cells. Vero cells, Shiga toxin protein synthesis inhibition reporter. inhibition, % at 38.7 µM. actives 9.2% (n = 290,000). AID 2315; in the data active = inhibition mostly above about 28%, no sharp cut-off; inactive = mostly below about 43%
Of the large screens only hits and unclear results are named; the others gave an inactive call. The sample as a whole holds a higher share of hits than the screen did. Unless noted, calls come from the whole dose curve; as a rule, active = well fitted curve in the direction sought with a large enough effect; inconclusive = small, poorly fitted or top-dose-only effect, or another doubt; inactive = no such curve, though single readings can be large; an effect the other way counts as inactive or inconclusive.

C[Si](C)(C)O[Si](C)(C)C	none (no result: LmPK inh, Cycloheximide cs, Sm TGR inh, FBPA Giardia inh, Shiga inhibitor)
Oc1cc(-c2ccccc2)c2ccccc2c1	FBPA Giardia inh 5.6µM
O=C(COc1ccc(Cl)cc1)NCCSCc1ccccc1Cl	none
O=C(c1cccc(F)c1)N1CCC2(CC1)CCN(c1cccc(-c3ccccc3)c1)CC2	none (no result: LmPK inh, Cycloheximide cs, Sm TGR inh, Shiga inhibitor)
Cn1c(SCC2CCCCC2)nnc1-c1ccncc1	Cycloheximide cs 16
COc1ccc(CCNC(=O)c2coc(=O)c(Br)c2)cc1	Cycloheximide cs 26, Shiga inhibitor 71
CCn1nc(C)c(/C=N/NC(=O)c2nc3nc(C)cc(C)n3n2)c1C	none
O=C(NC1CCCC1)c1cc(-c2ccc(Cl)c(Cl)c2)on1	Cycloheximide cs 27, Shiga inhibitor 45
CC(C)CC(=O)/C=C/n1c(=S)oc2ccccc21	Sm TGR inh 6.3µM
O=C(NCc1ccc(Cl)cc1)c1cc2c(s1)-c1ccccc1SC2	none (no result: LmPK inh, Cycloheximide cs, FBPA Giardia inh, Shiga inhibitor)
CCCCOc1ccc(CN(CCO)CCO)cc1[N+](=O)[O-]	Cycloheximide cs 50, Shiga inhibitor 125
Cc1ccc(/C=N/Nc2nc(C(C)(C)C)cs2)o1	Cycloheximide cs 46, FBPA Giardia inh inconclusive, Shiga inhibitor 93
CCCNC(=O)CCn1c(=S)oc2ccccc21	none
Cc1ccc(N2C(=O)SC(Cc3ccccc3)C2=O)cc1 (configuration not stated)	Cycloheximide cs 14, TbPYK inhibitor inconclusive, Shiga inhibitor 42
Cc1cc2n(n1)CCCN2C(=O)Nc1ccccc1F	none (no result: LmPK inh, Cycloheximide cs, FBPA Giardia inh, Shiga inhibitor)
COc1ccc(-c2nnc(SCC3CCCO3)n2C)cc1 (configuration not stated)	Cycloheximide cs 38
CCCCCCOC(=O)Sc1nc2ccccc2o1	Cycloheximide cs 29, Shiga inhibitor 43 (no result: TbPYK inhibitor)
CCc1nnc(NC(=O)CSc2ccc(-c3ccco3)nn2)s1	Sm TGR inh 7.1µM, FBPA Giardia inh inconclusive
N/C(=N\OC(=O)CC1CCCCC1)c1cccc([N+](=O)[O-])c1	Cycloheximide cs 35, Shiga inhibitor 83
N/C(=N\OC(=O)CC1CCCCC1)c1ccc([N+](=O)[O-])cc1	Cycloheximide cs 18
COc1ccc(NC(=O)COC(=O)c2ccc(S(=O)(=O)N(C)c3ccccc3OC)cc2)cc1	none (no result: LmPK inh, Cycloheximide cs, Sm TGR inh, FBPA Giardia inh, Shiga inhibitor)
O=C(Nc1ccc2c(c1)OCO2)c1ccc(NC2CC2)c([N+](=O)[O-])c1	Cycloheximide cs 26, Shiga inhibitor 102
CC(=O)N1CCc2c(sc3c2c(=O)n(-c2ccccc2Cl)c(=O)n3Cc2cccc(C)c2)C1	none (no result: LmPK inh, Cycloheximide cs, FBPA Giardia inh, Shiga inhibitor)
COc1ccc(NC(=S)NC(NC(=O)CF)C(Cl)(Cl)Cl)cc1[N+](=O)[O-] (configuration not stated)	Sm TGR inh 35µM
CN(C)CCNC(=O)C1(C)Cc2c(-c3cccc(C(F)(F)F)c3)ccnc2O1 (configuration not stated)	none (no result: LmPK inh, Cycloheximide cs, Sm TGR inh, FBPA Giardia inh, Shiga inhibitor)
Cc1cccc(-n2ncc3c(N4CCCC(C)C4)ncnc32)c1 (configuration not stated)	none (no result: LmPK inh, Cycloheximide cs, FBPA Giardia inh, Shiga inhibitor)
COc1ccc(-c2nc3c(C)cc(Br)cn3c2Cc2cccc(Cl)c2)cc1OC	none (no result: LmPK inh, Cycloheximide cs, Sm TGR inh, FBPA Giardia inh, Shiga inhibitor)
O=C(O)c1cc2nc3c(c(C(F)(F)F)n2n1)CCCC3	none
CCCCCn1nc(C)c(/C=N\NC(=O)c2cc(C)oc2C)c1C	Cycloheximide cs 18, Shiga inhibitor 44
CCN(c1ccccc1)S(=O)(=O)c1ccc(C(C(=O)OC)C(=O)OC)c([N+](=O)[O-])c1	none
CC(=O)/C=C/n1c(=S)oc2ccccc21	Cycloheximide cs 32, Sm TGR inh 2.5µM
C=CCOC(=O)NC(c1ccc(F)c(F)c1)C(C(C)=O)C(=O)OC (configuration not stated)	none (no result: LmPK inh, Cycloheximide cs, Sm TGR inh, TbPYK inhibitor, Shiga inhibitor)
C[C@@H]1OC(C2CCCCC2)N(C)[C@H]2C[C@H]3c4[nH]c5ccccc5c4CCN3C[C@@H]12 (some centres not stated)	none (no result: LmPK inh, Cycloheximide cs, Sm TGR inh, FBPA Giardia inh, Shiga inhibitor)
CCN(CC)C(=O)C1CCCN(c2ncnc3c2cnn3-c2cccc(C)c2)C1 (configuration not stated)	Cycloheximide cs 34, Sm TGR inh inconclusive, Shiga inhibitor 63
CN1CCN(Cc2ccc(-c3ccc(Cl)cc3)o2)CC1	Cycloheximide cs 26, Sm TGR inh inconclusive
C/C(=N\NC(=O)c1ccccc1O)c1c(O)cc(C)oc1=O	Cycloheximide cs 28
COc1cc(NC(=O)c2cc(-c3ccc(Cl)c(Cl)c3)on2)cc(OC)c1OC	none (no result: LmPK inh, Cycloheximide cs, FBPA Giardia inh, Shiga inhibitor)
COc1cccc(NC(=O)C(=O)N/N=C/c2ccc3c(c2)OCO3)c1	Cycloheximide cs 26
COc1cccc(Cn2c(=O)cnc3cnc(N4CCOCC4)nc32)c1	none (no result: LmPK inh, Cycloheximide cs, Sm TGR inh, Shiga inhibitor)
OCCc1ccc(-c2ccc(Cl)cc2)o1	Cycloheximide cs 31, Sm TGR inh 45µM, Shiga inhibitor 108
Cc1ccc2cc(/C=N/NC(=O)[C@H](C)NC(=O)OC(C)(C)C)c(Cl)nc2c1	none
COc1ccc(N2CCN(C(CNS(=O)(=O)c3ccc(OC)c(C)c3)c3ccco3)CC2)cc1 (configuration not stated)	none (no result: LmPK inh, Cycloheximide cs, FBPA Giardia inh, Shiga inhibitor)
COc1ccc(C(=O)C[n+]2cccc3cc(OC)ccc32)cc1	none
CC(=O)CSc1nc2ccccc2o1	Cycloheximide cs 27, Shiga inhibitor 57
O=C(Cc1ccccc1)Nc1cccc(N2CCCC2)c1	Sm TGR inh 32µM
O=C1NC[C@H](CCCCN2CCN(CCC3CCCCC3)C(=O)C2=O)N(CCc2ccccc2)C1=O	none (no result: LmPK inh, Cycloheximide cs, Sm TGR inh, FBPA Giardia inh, Shiga inhibitor)
CCOC(=O)c1sc(NC(=O)CSc2ncccn2)nc1C	Shiga inhibitor 41 (no result: FBPA Giardia inh)
COc1ccc(-c2csc(Nc3ccccc3)[n+]2Cc2ccccc2)cc1	Cycloheximide cs 38, Shiga inhibitor 55
Cc1nn(-c2ccccc2)c(C)c1/C=N/NC(=O)c1ccc(F)cc1	none (no result: LmPK inh, Cycloheximide cs, Sm TGR inh, FBPA Giardia inh, Shiga inhibitor)
O=C(NC1CCCCC1)c1cc(-c2cccs2)on1	Cycloheximide cs 50, Shiga inhibitor 117
Cc1ccc(CNc2ccc3c(c2)ncn3C(C)C)cc1	Cycloheximide cs 36, Shiga inhibitor 61
COC(=O)[C@@]1(Cc2ccccc2)[C@H]2c3cc(C(=O)N4CCCC4)n(Cc4cccc5ccccc45)c3C[C@H]2CN1C(=O)c1ccccc1	none (no result: LmPK inh, Cycloheximide cs, Sm TGR inh, TbPYK inhibitor, Shiga inhibitor)
COc1ccc(C(=O)NC(=S)N(C)C2CCCCC2)cc1Br	none
COc1ccc(OCCSc2nnc(-c3ccccc3)n2N)cc1	none
COc1ccc(C(=O)CC(=O)c2ccccc2)cc1	none (no result: LmPK inh, Cycloheximide cs, Sm TGR inh, FBPA Giardia inh, Shiga inhibitor)
N#C/C(=C/c1ccc2c(c1)OCO2)C(=O)Nc1ccc(O)cc1	Cycloheximide cs 49

Screening results: PubChem, National Center for Advancing Translational Sciences (NCATS)
